Assay results: PubChem BioAssay AID1851 (National Center for Advancing Translational Sciences (NCATS), 2009)
Screen size: about 16,000 compounds; about 4,000 (25%) were called active. About 26% were inconclusive and are not listed. A selection follows. Unmarked numbers belong to inactive results. Calls follow the shape of the dose curve; as a rule, active = well fitted curve in the direction sought with a large enough effect; inconclusive = small, poorly fitted or top-dose-only effect, or effect the other way; inactive = no such curve, though single readings can be large or run the other way.

target: Cytochrome P450 2C9 (Homo sapiens) (UniProt P11712); assay: Cytochrome panel assay with activity outcomes; conditions: recombinant CYP, pro-luciferin dealkylation, luminescence, p450-cyp2c9; series mostly up to 57.1 µM; activity, negative = inhibition: at the top concentration
Sequence (P11712 whole entry, looked up): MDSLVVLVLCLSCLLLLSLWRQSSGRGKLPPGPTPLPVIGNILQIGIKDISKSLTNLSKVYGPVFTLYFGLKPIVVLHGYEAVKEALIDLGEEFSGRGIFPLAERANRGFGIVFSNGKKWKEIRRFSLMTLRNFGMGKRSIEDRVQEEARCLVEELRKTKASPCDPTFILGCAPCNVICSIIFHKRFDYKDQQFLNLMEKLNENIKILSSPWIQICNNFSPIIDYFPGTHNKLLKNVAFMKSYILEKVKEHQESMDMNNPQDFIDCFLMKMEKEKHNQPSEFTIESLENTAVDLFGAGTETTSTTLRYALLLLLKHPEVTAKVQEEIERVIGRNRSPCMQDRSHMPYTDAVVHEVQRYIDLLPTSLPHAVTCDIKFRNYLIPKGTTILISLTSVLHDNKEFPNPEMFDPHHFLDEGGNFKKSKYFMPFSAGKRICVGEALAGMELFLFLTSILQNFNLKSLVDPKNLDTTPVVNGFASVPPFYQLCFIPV
% is scaled to controls: 0 for no effect and ±100 for the full control effect.

| SMILES | AC50 | activity, negative = inhibition |
| --- | --- | --- |
| CC(C)C(=O)NCCc1nc2ccccc2n1CCCOc1ccc(Cl)cc1 | 3.16 µM (active) |  |
| O=C(O)CONC(=O)c1cc(OCC(F)(F)F)ccc1OCC(F)(F)F | inactive |  |
| O=C(CSc1nc2ccccc2c(=O)n1CCCC(=O)N1CCCC1)NCc1ccco1 | 7.08 µM (active) |  |
| CCn1c(SCC(=O)NC2CCCCC2)nc2c(c1=O)SC(C)C2 (configuration not stated) |  | 4.71% |
| COCCn1c(=O)c(CCc2ccccc2)nc2cnc(Oc3cccc(Cl)c3)nc21 | 1 µM (active) |  |
| Cc1nc2cnc(N(C)C)nc2n(CCc2ccccc2)c1=O | 12.6 µM (active) |  |
| CN1CCN(CCCNC(=O)c2ccc(CSCc3cccc(Cl)c3)o2)CC1 |  | -28.9% |
| Cc1csc(NC(=O)Cc2c[nH]c3ccccc23)n1 | 12.6 µM (active) |  |
| COc1ccc(NC(=O)N2CC3(CCN(C(=O)c4cccn4C)CC3)C2)cc1 |  | -6.72% |
| CN1CCN(c2ncc3nc(-c4ccc(Cl)cc4)c(=O)n(Cc4cccs4)c3n2)CC1 |  | -12.8% |
| O=C(NCCCc1ccccc1)c1cccs1 | 15.8 µM (active) |  |
| C1CCc2c(nc3nnnn3c2NC2CCCC2)C1 |  | -36.8% |
| O=C(Nc1nnc(C2CC2)s1)c1cc(S(=O)(=O)N2CCN(c3ccccc3)CC2)ccc1Cl | 7.08 µM (active) |  |
| Cc1ccc(NC(=O)N/C=C/c2ccco2)cc1C | 15.8 µM (active) |  |
| N=C1/C(=C\c2ccc(SCc3ccco3)o2)C(=O)N=C2SC=NN12 | 0.447 µM (active) |  |
| CN(C)c1ccc(-c2cc(N(C)Cc3ccco3)ncn2)cc1 |  | -6.39% [at 2.29 µM] |
| CCNc1ncc2nc(-c3cc(F)cc(F)c3)c(=O)n(Cc3cccs3)c2n1 |  | 25.7% |
| Cc1ccc(C(=O)Nc2nc3ccccc3n3nnnc23)cc1 |  | -12.8% |
| CCOc1ccc(N2C(=O)CN=C2Nc2ccccc2F)cc1 | 12.6 µM (active) |  |
| CCC(C)(C)n1nnnc1C(c1ccc(C)cc1)N1CCC(C)CC1 (configuration not stated) | 28.2 µM (active) |  |
| Cn1cccc1C(=O)N1CCC2(CC1)CCN(C(c1ccccc1)c1ccccc1)CC2 |  | 12.5% |
| Cn1c(=O)c(-c2cccs2)nc2cnc(OCc3ccccc3)nc21 |  | -29.1% |
| CCOc1ccc(-c2cc(CCCC(=O)NCCc3ccc(OC)c(OC)c3OC)no2)cc1 | 1 µM (active) |  |
| O=C(Nc1ccnc(-c2cccnc2)n1)c1cccc(Cl)c1Cl | 3.98 µM (active) |  |
| CN(C)C(=O)c1ccc(-c2ccc3ncnc(NCc4ccccc4)c3c2)cc1 |  | 13.4% [at 2.29 µM] |
| O=C(O)CC12C[C@H]3C[C@@H](CC(O)(C3)C1)C2 |  | -4.71% [at 11.4 µM] |

| SMILES | AC50 | activity, negative = inhibition |
| --- | --- | --- |
| COc1cccc(Cn2c(=O)cnc3cnc(Oc4cccc(Cl)c4)nc32)c1 | 3.98 µM (active) |  |
| Nc1nc(N)c(CCCCc2ccccc2)c(N)n1 |  | 5.71% [at 11.4 µM] |
| CCCCCc1nc2c(=O)[nH]c3ccccc3c2o1 |  | -15.2% |
| CC(CO)(CO)Nc1ncnc2ccccc12 |  | 15.3% [at 11.4 µM] |
| CCCn1nnnc1-c1cc(Cl)cc(Cl)c1 |  | -1.8% |
| COc1ccc(CCN(C)CCC(=O)Nc2c(C)cc(C)cc2C)cc1OC |  | -24.7% |
| COc1ccc(NC(=O)c2ccc(-c3ccc(-c4noc(C)n4)cc3C)cc2)cc1OCCN(C)C |  | -5.88% |
| CC(C)(C)C(=O)NC(=S)NCCc1ccccc1 | 11.2 µM (active) |  |
| C=CCOC(=O)/C(=C\c1cccc2ccccc12)NC(=O)c1ccccc1 | 1.41 µM (active) |  |
| Cc1ccc(NC(=O)C(=O)NCc2ccc(/C=C(/C#N)C(=O)NCc3cccnc3)o2)cc1 | 0.631 µM (active) |  |
| N=C(N)SCCCN |  | 7.79% [at 11.4 µM] |
| Cc1ccccc1-c1cncnc1N(C)Cc1ccco1 |  | -10.8% [at 2.29 µM] |
| O=C(Oc1ccccc1)N1CCC2(CC1)CCN(c1ncccn1)CC2 | 15.8 µM (active) |  |
| O=C1C(=O)N(c2cccc(Cl)c2)C(c2ccccc2[N+](=O)[O-])/C1=C(\O)c1ccccc1 (configuration not stated) | 2 µM (active) |  |
| Cc1nnc(SCC(=O)N2CC(=O)Nc3ccccc32)n1Cc1ccccc1 |  | -9.86% |
| O=C(Nc1ccccc1)c1ccccc1CC[N+](=O)[O-] |  | -19.1% |
| O=C(NCc1ccccc1Cl)c1ccc2c(=O)n(CCCN3CCCC3=O)c(=S)[nH]c2c1 | 8.91 µM (active) |  |
| CCOc1ccc(OCCOc2ncnc3ccccc23)cc1 | 17.8 µM (active) |  |
| Cc1cc(C)c[n+](CC(=O)c2cc3ccccc3oc2=O)c1 |  | 1.98% |
| COc1cc2nncc(SCc3ccc(Cl)c(Cl)c3)c2cc1OC |  | -3.4% [at 11.4 µM] |
| COCCn1c(=O)c(-c2ccc(OC)cc2)nc2cnc(Oc3cccc(Cl)c3)nc21 | 0.631 µM (active) |  |
| CN1CCN(C2=Cc3ccccc3Oc3ccc(Cl)cc32)CC1 |  | -10.8% |
| Nc1nc(N)c2[nH]cnc2n1 (tested in a mixture with another compound) |  | -4.44% [at 11.4 µM] |
| CC1Cc2ccccc2N1Cc1nc2cc(C(F)(F)F)ccc2c(=O)[nH]1 (configuration not stated) | 5.01 µM (active) |  |
| Nc1ncnc(N(c2ccccc2)C2CCCCC2)c1[N+](=O)[O-] |  | -3.11% |
| Clc1cccc(N/N=C/c2ccc(N3CCOCC3)cc2)c1 |  | -27.1% |

| SMILES | AC50 | activity, negative = inhibition |
| --- | --- | --- |
| COC(=O)C(Cc1c[nH]c2ccccc12)NC(=O)C(C)C (configuration not stated) |  | -33.5% |
| O=C1N=C(N2CCOCC2)S/C1=C/c1cccs1 |  | 11.2% |
| C=CCNS(=O)(=O)c1cccc2cc(C(=O)O)c(O)cc12 | 2.82 µM (active) |  |
| ClC(=Nc1cccc2ccccc12)N(c1ccccc1)c1ccccc1 | 3.16 µM (active) |  |
| COc1ccccc1CNCc1cccs1 |  | 5.82% |
| N#C/C(=C\c1ccc(Cl)cc1)c1nc2ncccc2[nH]1 | 7.08 µM (active) |  |
| Nc1[nH]nc2nc3ccccc3nc12 | 2 µM (active) |  |
| N#Cc1cccc(-c2nccc(NCc3ccccc3)n2)c1 |  | -19.1% [at 2.29 µM] |
| COc1ccc(-c2csc(N3C(=N)SCC3=O)n2)cc1 | 3.55 µM (active) |  |
| C/C(CCN1CCCc2nc(C)c(C)cc21)=N\OC[C@@H](C)[C@H](OCc1ccccc1)C(C)C |  | 24.5% [at 11.4 µM] |
| CN(C)S(=O)(=O)c1nc(Cl)c2[nH]cnc2n1 |  | 1.52% [at 11.4 µM] |
| CNc1nc(-c2cccc(C#N)c2)nc2ccccc12 |  | -18.8% [at 2.29 µM] |
| O=C(O)[C@@H]1[C@@H](C(=O)NCc2ccncc2)[C@@H]2C=C[C@@H]1O2 |  | -12.4% [at 11.4 µM] |
| Cc1noc(C)c1-c1cncnc1NC1CC1 |  | 4.67% [at 2.29 µM] |
| O=C1C2C3C=CC(C3)C2C(=O)N1c1ncn[nH]1 (configuration not stated) |  | 4.59% |
| CCCn1c(-c2ccccc2)nc2c(=O)n(C)c(=O)[nH]c21 | 12.6 µM (active) |  |
| C[C@H](O/N=C1/[C@H]2O[C@@H]2[C@@H](O)[C@H]2[C@H]1CCn1c(=O)n(-c3ccccc3)c(=O)n12)c1cn([C@H]2COC[C@H]2O)nn1 |  | 0.305% [at 11.4 µM] |
| COc1ccc(C(=O)N2CCC3(CCCN(Cc4ccccc4)C3)CC2)cc1 |  | 4.43% |
| CCCCNC(=O)C(=O)c1ccccc1NC(C)=O |  | 16.8% |
| CCOC(=O)N/N=C1/C[C@@H](O)[C@@H](O)[C@@H]2[C@@H]3C(=O)N(Cc4ccc5c(c4)OCO5)C(=O)[C@H]3CC[C@@H]12 |  | 1.72% [at 11.4 µM] |
| COC(=O)/C=C\CCc1coc(/C=C\CNC(=O)OC)n1 |  | -17.2% [at 11.4 µM] |
| CCOC(=O)Cn1c(-c2ccccc2)nc2ccccc2c1=O | 2 µM (active) |  |
| N#Cc1cccc(-c2nc3cnc(N4CCNCC4)nc3n(C3CC3)c2=O)c1 | 0.631 µM (active) |  |
| O=C(c1cc(-c2cccs2)on1)N1CCN(c2ccc(F)cc2)CC1 | 1.58 µM (active) |  |
| NNC(=O)c1ccc[n+](CCc2ccccc2)c1 |  | -1.12% [at 11.4 µM] |
| Cc1ccc(-c2noc(CN3CCN(C(c4ccccc4)c4ccccc4)CC3)n2)cc1 | 5.01 µM (active) |  |

| SMILES | AC50 | activity, negative = inhibition |
| --- | --- | --- |
| COc1ccc(-c2ccc(=O)n(CC(=O)Nc3nnc(C(C)C)s3)n2)cc1OC | 14.1 µM (active) |  |
| c1ccc2oc(C3=NCCN3)cc2c1 |  | 6.13% |
| CCN(CC)CCN1c2ccccc2Sc2ccc3ccccc3c21 |  | 0.978% [at 11.4 µM] |
| O=C(O)CN(CCN(CC(=O)O)CC(=O)O)CC(=O)O.[Cu] |  | 4.98% [at 11.4 µM] |
| Cn1cccc1C(=O)N1CCC[C@@]2(CCN(c3ccncc3)C2)C1 |  | -3.72% |
| CC(=O)NNc1cccc(Cl)n1 |  | -15.4% |
| COCC(=O)N1CCC2(CCCN(C(=O)Nc3cccc(C#N)c3)C2)CC1 |  | 20.5% |
| O=c1c(-c2cccc(Cl)c2)nc2cncnc2n1C1CC1 |  | 20.6% |
| CN(C)c1ncc2nc(CCc3ccccc3)c(=O)n(CCc3ccccc3)c2n1 | 12.6 µM (active) |  |
| N[C@@H](CS(=O)O)C(=O)O |  | -5.61% |
| CCNc1ncc2nc(-c3cccc(C#N)c3)c(=O)n(C)c2n1 |  | 0.958% |
| CC(=O)NC1(c2cccc(F)c2)CCN(CC(=O)NC(C)C)CC1 |  | -0.525% |
| CN1c2ccccc2C(C)(C)C12C=Nc1c(cc(N3CCOCC3)c3ccccc13)O2 (configuration not stated) | 1.58 µM (active) |  |
| CC1(C)S[C@@H]2[C@H](NC(=O)[C@@H](NC(=O)N3CCNC3=O)c3ccccc3)C(=O)N2[C@H]1C(=O)O |  | -10.6% [at 25.6 µM] |
| O=C1CC(c2ccccc2)Cc2nc(N3CCc4ccccc4C3)ncc21 (configuration not stated) | 4.47 µM (active) |  |
| CN(C(=O)CCCOc1ccc2[nH]c(=O)ccc2c1)C1CCCCC1 |  | 25.2% |
| O=C(O)c1c[nH]c2cc(OCc3ccccc3)ccc2c1=O |  | -11.1% [at 11.4 µM] |
| CCNC(=S)N1CC(C)OC(C)C1 (configuration not stated) |  | -4.79% |
| CC(=O)OC[C@@H]1O[C@H](C/C=N\OC[C@@H](O)COCc2ccco2)C=C[C@@H]1OC(C)=O |  | 24.5% [at 11.4 µM] |
| COC(=O)c1[nH]c(C)c(/C(O)=C2\C(=O)C(=O)N(CCN(C)C)C2c2cccs2)c1C (configuration not stated) |  | 20% |
| O=C(O)c1cc([N+](=O)[O-])ccc1NCCCc1ccccc1 | 0.501 µM (active) |  |
| Cn1c(=O)c(C(=O)CN2CCOCC2)c(N)n(Cc2ccccc2)c1=O |  | -21.5% |
| NS(=O)(=O)c1ccc(NCc2cnc3ccccc3n2)cc1 |  | 1.39% [at 11.4 µM] |
| Fc1ccc(C2CC(c3ccco3)=NN2c2ccccc2)cc1 (configuration not stated) | 1.41 µM (active) |  |
